# Measurements published in the supplement of paper PMC13380429.
# Unmarked numbers belong to inactive results.
# Tested on: Vero E6 infected with SARS-CoV-2
# Test: inhibition of SARS-CoV-2 cytopathic effect; higher = more antiviral protection, active = above 15
# Conditions: 48 h
Structure (SMILES),inhibition of SARS-CoV-2 cytopathic effect (1 nM),inhibition of SARS-CoV-2 cytopathic effect (8.33 nM),inhibition of SARS-CoV-2 cytopathic effect (100 nM),inhibition of SARS-CoV-2 cytopathic effect (833.33 nM),inhibition of SARS-CoV-2 cytopathic effect (10000 nM)
COC(=O)[C@]12CCC(C)(C)C[C@H]1[C@H]1C(=O)C=C3[C@@]4(C)C=C(C#N)C(=O)C(C)(C)[C@@H]4CC[C@@]3(C)[C@]1(C)CC2 [Bardoxolone Methyl],2.85%,3.94%,-1.03%,33.7% (active),-23.4%
Cc1noc2c1-c1ccccc1C(c1ccc(Cl)cc1)=N[C@H]2CC(N)=O,-3.02%,0.61%,-3.13%,0.14%,-11.1%
COc1nc(C)cnc1NS(=O)(=O)c1cccnc1-c1ccc(-c2nnco2)cc1 [zibotentan],-2.02%,-0.17%,-0.98%,-3.56%,-1.47%
COC(=O)N1CCN(Cc2cccc(NC(=O)Nc3ccc(C)nc3)c2F)CC1 [omecamtiv-mecarbil],-0.03%,0.93%,-0.98%,0.86%,3.03%
COc1ccc(C(=O)C2CCN(CC(=O)N(Cc3nc4c(c(=O)[nH]3)COCC4)CC3CC3)CC2)cc1,1.44%,-0.07%,-1.36%,1.12%,-1.65%
CC(CCc1ccc(O)cc1)NCC(O)c1ccc(O)cc1 (stereo not given) [ractopamine],-2.7%,-0.49%,-1.47%,-0.11%,1.53%
O=C1CCc2cc(OCCCCc3nnnn3C3CCCCC3)ccc2N1 [cilostazol],-1.01%,-0.9%,1.96%,-0.77%,-0.84%
C[C@]12COC(=O)C[C@@H]1CC[C@@H]1[C@@H]2CC[C@@]2(C)[C@H]1CC[C@]2(C)O [Oxandrolone],1.55%,0.57%,-0.27%,-0.56%,0.44%
O=C(O)/C=C1\CCCc2ccccc2[C@H]1O (racemic),0.95%,1.44%,1.65%,1.72%,4.1%
C#C[C@]1(O)CC[C@H]2[C@@H]3CCC4=Cc5oncc5C[C@]4(C)[C@H]3CC[C@@]21C [danazol],2.48%,-0.9%,1.74%,3.55%,6.39%
CN(C[C@@H]1COCCO1)S(=O)(=O)Nc1ccc2ccc3ncc(-c4cnn(C)c4)cc3c(=O)c2c1,-0.78%,1.08%,-0.46%,-1.97%,-4.16%
CC(=O)N[C@H](Cc1ccc2ccccc2c1)C(=O)N[C@H](Cc1ccc(Cl)cc1)C(=O)N[C@H](Cc1cccnc1)C(=O)N[C@@H](CO)C(=O)N[C@@H](Cc1ccc(O)cc1)C(=O)N[C@H](CCCNC(N)=O)C(=O)N[C@@H](CC(C)C)C(=O)N[C@@H](CCCNC(=N)N)C(=O)N1CCC[C@H]1C(=O)N[C@H](C)C(N)=O [cetrorelix],-4.73%,-2.29%,5.4%,5.13%,8.43%
C=CC1=C(C(=O)O)N2C(=O)[C@@H](NC(=O)/C(=N\O)c3csc(N)n3)[C@H]2SC1 [cefdinir],1.85%,2.62%,2.17%,-0.24%,0.66%
CN/C(=N\c1ccc(C2=NNC(=O)CC2C)cc1)NC#N (stereo not given) [siguazodan],1.52%,1.14%,-0.26%,1.67%,-1.34%
COc1ccc(C(CN(C)C)C2(O)CCCCC2)cc1 (stereo not given) [venlafaxine],0.56%,0.96%,1.86%,-0.35%,-0.29%
N=C(N)SCCc1c[nH]cn1 [imetit],-0.58%,-0.44%,-2.84%,-2.2%,-1.05%
C[C@@]12CCc3occc3[C@H]1CC[C@@]13C[C@@H](CC[C@H]12)[C@@](O)(CO)C3 [cafestol],-4.07%,-1.86%,2%,2.62%,1.59%
